In the supplement of paper PMC10477191:
± gives the standard deviation of the averaged measurements.

The molecules below were run on Drosophila ezoana antennal basiconic sensillum ab6 (assay: odor-evoked OSN spike response (post minus pre-stimulus); higher = stronger neuronal excitation). Settings: odor dilution: 10^-4.
Description: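 Single sensillum recordings from antennal basiconic sensilla of D. ezoana. A 500 ms pulse of odorant (10^-4 in mineral oil or DMSO) was delivered; the response is the change in action potential frequency between the 1 s pre- and post-stimulus windows (spikes/s).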

Row | SMILES | odor-evoked OSN spike response
1 | Oc1ccccc1 [phenol] | 73 ± 38 spikes/s
2 | CCOC(=O)C(C)O (stereo not given) [Ethyl lactate] | 58 ± 18 spikes/s
3 | OCCc1ccccc1 [2-phenylethanol] | 53 ± 31 spikes/s
4 | C=CC(O)CCCCC (stereo not given) [1-octen-3-ol] | 143 ± 47 spikes/s
5 | CCCCCOC(C)=O [pentyl acetate] | 67.9 ± 20 spikes/s
6 | CCOC(=O)CC(C)O (stereo not given) [Ethyl-3-hydroxybutyrate] | 93.1 ± 33 spikes/s
7 | CCCCC(C)O (stereo not given) [2-hexanol] | 67.3 ± 33 spikes/s
8 | CCOC(=O)c1ccccc1 [ethyl benzoate] | 66.1 ± 26 spikes/s
9 | COc1ccccc1O [guaiacol] | 123 ± 36 spikes/s
10 | CCCCCC(C)=O [2-heptanone] | 60.9 ± 21 spikes/s
11 | CCCC(=O)OCC [ethyl butanoate] | 52.1 ± 29 spikes/s
12 | CCCCCCO [1-hexanol] | 77.5 ± 29 spikes/s
13 | CCCCCC(=O)OCC [ethyl hexanoate] | 52.2 ± 20 spikes/s
14 | CC(=O)CCC=C(C)C [6-methyl-5-hepten-2-one] | 58.1 ± 30 spikes/s
15 | CCCCCCCC(C)=O [2-nonanone] | 54.7 ± 22 spikes/s
16 | CCOC(C)=O [Ethyl acetate] | 55.2 ± 25 spikes/s
17 | CCCCCCCC(C)O (stereo not given) [2-nonanol] | 55.7 ± 33 spikes/s
18 | COC(=O)c1ccccc1O [Methyl salicylate] | 58.3 ± 32 spikes/s
19 | C/C=C/C(=O)OCC [Ethyl crotonate] | 71.1 ± 37 spikes/s
20 | CC(=O)C(C)O (stereo not given) [acetoin] | 69.8 ± 40 spikes/s
